PubChem BioAssay
Where “and” joins values, the source holds several entries; their conditions need not be identical. Identical values can stand only once.

Experiment: EMT-state selective cytotoxicity in co-culture – imaging, PC-3E GFP, TEM4-18 mCherry, primary screen (AID 1345086);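 note: cells exposed to compound for 72 h before imaging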
Conditions: PC-3E GFP / TEM4-18 mCherry co-culture, imaging cell counts; measured here: mesenchymal TEM4-18 mCherry cell survival; at 1 µM

SMILES | normalised cell number
OCC(S)CS (stereo not given) | 0.73
CC(=O)O[C@@H]1CC2C(C)(C)C(=O)C3OC3[C@]2(C)C2CC[C@@]3(C)[C@H](c4ccoc4)OC(=O)C4OC43[C@@]21C (stereo not given in full) | 1.05
CC(=O)OC/C=C(\C)CC/C=C(\C)CC/C=C(\C)CC/C=C(\C)CC/C=C(\C)CC/C=C(\C)CC/C=C(\C)CC/C=C(\C)CCC=C(C)C | 1.04
O=S(=O)(O)c1cc(N=C=S)ccc1/C=C/c1ccc(N=C=S)cc1S(=O)(=O)O | 1.11
COc1ccc(-c2cc(=O)c3c(O)c(OC)c(OC)c(OC)c3o2)cc1OC | 1.09
CC(=O)O[C@H]1C[C@@H](OC(C)=O)C(C)(C)C2C[C@@H](O)[C@]3(C)C(CC[C@@]4(C)[C@H](c5ccoc5)OC(=O)[C@H]5O[C@]543)[C@]21C (stereo not given in full) | 0.86
CC1=CC(=O)C2C(C)(C)CCC[C@]2(C)[C@@]1(O)CCc1ccoc1 (stereo not given in full) | 0.96
CCCCCCCCCCCCCCCC(=O)OCC(O)CO (stereo not given) | 0.96
Cc1c(S(=O)(=O)O)oc2c1C(=O)C(=O)c1c-2ccc2c1CCCC2(C)C | 1.18
CC(=O)O[C@H]1CC[C@@]2(C)C(C[C@@H](OC(C)=O)[C@]3(C)C2CC[C@@]2(C)[C@H](c4ccoc4)OC(=O)[C@H]4O[C@]423)C1(C)C (stereo not given in full) | 1.12
CC1(C)C(=O)[C@@H]2C[C@@]3(O)C4=CC(=O)O[C@@H](c5ccoc5)[C@]4(C)CCC3C(C)(C2=O)[C@H]1CC(=O)O (stereo not given in full) | 1.01
CC(=O)O[C@H]1CC[C@@]2(C)C(C[C@@H](OC(C)=O)[C@@]3(C)C4=CC(=O)O[C@@H](c5ccoc5)[C@]4(C)CCC23)C1(C)C (stereo not given in full) | 0.82
O=C(O)/C=C/C=C/c1ccccc1 | 0.93
CNC(C)[C@@H]1CC[C@@H](N)[C@@H](OC2[C@@H](N)C[C@@H](N)[C@H](OC3OC[C@](C)(O)[C@H](NC)[C@H]3O)[C@H]2O)O1 (stereo not given in full) | 1.32
O=C(O)c1cc(=O)c(O)c2c(O)c(O)c(O)cc2c1 | 0.94
OC[C@H]1O[C@@H](O[C@H]2[C@H](O)[C@@H](O)[C@@H](O)O[C@@H]2CO)[C@H](O)[C@@H](O)[C@@H]1O | 1.04
S=c1ccss1 | 1.2
COc1cc2oc3cc(OC)c(OC)c(CC=C(C)C)c3c(=O)c2c(OC)c1CC=C(C)C | 0.97
CC(=O)Oc1cc(C)c2c(c1C(OC(C)=O)OC(C)=O)Oc1c(c(C)c(OC(C)=O)c3c1C(OC(C)=O)OC3=O)OC2=O (stereo not given) | 0.92
CC(=O)OCC(=O)[C@@]1(O)CCC2C3CCC4=CC(=O)C=C[C@]4(C)[C@@]3(F)[C@@H](O)C[C@@]21C (stereo not given in full) | 0.95

SMILES | normalised cell number
CC(=O)OCC(OC(C)=O)C(OC(C)=O)C(OC(C)=O)C(OC(C)=O)C(COC(C)=O)OC(C)=O (stereo not given) | 1.05
COc1ccc([C@H]2COc3c(ccc(O)c3OC)C2)c(OC)c1O | 0.9
O=C1C=CC(=O)c2c(O)c(Cl)c(Cl)c(O)c21 | 1.04
O=c1cccc2ccc(O)c(O)c2c1O | 1.02
O=C(O)c1ccc2c(c1)OCO2 | 1.05
COc1ccc(-c2oc3cc(OC)c(OC)c(OC)c3c(=O)c2OC)cc1 | 1.05
Nc1ccc(C(=O)O)c(O)c1 (tested in a mixture with another compound) | 1.06
COc1ccc(-c2coc3cc(O)ccc3c2=O)c(OC)c1 | 1.08
O=c1cc(-c2ccc(O)cc2)oc2cc(O)ccc12 | 0.98
C=CC(C1=CC(=O)C=CC1=O)c1ccccc1 (stereo not given) | 1
O=C(NC1CCCCC1)NC1CCCCC1 | 1.06
COc1cc(O)c(C(=O)/C=C/c2ccc(OC)c(O)c2)c(OC)c1 | 0.9
O=c1cc(-c2ccccc2)oc2cccc(O)c12 | 1.03
CC(=O)Oc1cc(OC(C)=O)c2c(c1)O[C@H](c1ccc(OC(C)=O)c(OC(C)=O)c1)[C@@H](OC(C)=O)C2 | 0.84
COc1ccc(/C=C/C(=O)c2cc(O)ccc2O)cc1 | 1.03
Cc1cc(O)c(C=O)c2c1C(=O)Oc1c(COC(=O)/C=C/C(=O)O)c(O)c(C(=O)O)c(C)c1O2 | 1.25
COc1ccc(-c2cc(=O)c3c(OC)c(OC)c(OC)cc3o2)cc1OC | 1.08
COc1ccc(-c2cc(=O)c3c(O)cc(OC)c(OC)c3o2)c(OC)c1 | 0.99
COc1ccc(/C=C/C(=O)O)cc1OC | 0.91 and 0.98
COc1ccc(/C=C/C(=O)c2ccc(O)cc2O)cc1 | 0.99
